Measurements published in PubChem BioAssay AID623901 (Broad Institute, 2012).
Among all 340,000 compounds or so, about 470 (0.14%) were called active. This is one part of a sample in which actives are shown more often than they occur.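 Rule for the calls: active = mean activation of 30% or more, with every replicate also reaching 30%; inconclusive = mean activation of 30% or more but some replicate falls short; inactive = the rest.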

assay: miR-122 suppressors via Renilla sensor increase, primary screen, cell-based, Huh7 psiCHECK-miR122, Renilla luciferase, single point (AID 623901); settings: 48 h, at 12.5 µM, stronger effect = higher value;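 note: 0% = median of neutral control wells and 100% = median of positive control wells; higher luciferase signal means stronger suppression of miR-122 activity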

activation, active:
O=C(CNCCC1=CCCCC1)Nc1ccccc1N1CCCCCC1 76.7%, N=c1c2c(-c3ccccc3)c(-c3ccccc3)n(Cc3ccccc3)c2ncn1CCCO 42.7%, COc1ccc(C(CCN(Cc2ccc(OC)c(OC)c2)C(=O)CCl)c2ccccc2)cc1 (stereo unspecified) 34.7%, CSc1nc(-c2ccccc2)nc(C(Cl)Cl)n1 42%

activation, inactive:
CCCC#Cc1ccc2c(c1)O[C@@H](CN(C)C(=O)CC)[C@H](C)CN([C@H](C)CO)S2(=O)=O -21.9%, Cc1c(-c2ccccc2)cn2c1-c1ccc(C)n1CC2 -248%, C[C@@H]1CN([C@H](C)CO)C(=O)c2cc(C#CC3CCCC3)cnc2O[C@@H]1CN(C)C(=O)C1CCC1 -4.13%, COCC(=O)Nc1ccc2c(c1)OC[C@H](C)NC[C@H](C)[C@H](OC)CN(C)C2=O -0.878%, C[C@H]1CN([C@@H](C)CO)C(=O)c2cc(/C=C/c3ccccc3)cnc2O[C@H]1CN(C)Cc1cccc(C(=O)O)c1 8.03%, COc1ccc(C(=O)Nc2ccccc2C(=O)N/N=C/c2ccccc2OC)cc1 -115%, C/C=C/c1ccc2c(c1)O[C@H](CN(C)Cc1ccccc1)[C@H](C)CN([C@@H](C)CO)S2(=O)=O -0.63%, C[C@@H]1CN([C@H](C)CO)C(=O)c2cc(-c3ccncc3)cnc2O[C@@H]1CN(C)C(=O)Cc1cccnc1 -6.69%, O=C(Cc1ccccc1)N1C[C@@H]2[C@H](c3ccccc31)[C@@H](CO)N2C(=O)Nc1ccc(F)cc1 -92.3%, Cc1noc(C)c1NC(=O)N(C)C[C@@H]1Oc2cc(C#CCC(C)C)ccc2S(=O)(=O)N([C@H](C)CO)C[C@@H]1C -3.73%, CCC(=O)N(C)C[C@H]1Oc2ncc(C#C[C@@H](C)O)cc2C(=O)N([C@@H](C)CO)C[C@H]1C 2.8%, C[C@@H]1CN([C@@H](C)CO)C(=O)c2cc(C3=CCCCC3)cnc2O[C@H]1CN(C)CC1CCOCC1 -37.5%, C[C@@H]1CN([C@H](C)CO)S(=O)(=O)c2ccc(-c3cncnc3)cc2O[C@@H]1CN(C)Cc1ccccn1 5.28%, C[C@@H]1CN([C@@H](C)CO)C(=O)c2cc(-c3ccc(F)cc3)cnc2O[C@@H]1CN(C)Cc1ccc(C(=O)O)cc1 1.12%, COCC(=O)N(C)C[C@H]1Oc2cc(C#CC(C)C)ccc2S(=O)(=O)N([C@H](C)CO)C[C@@H]1C -9.28%, CCC(=O)N(C)C[C@@H]1Oc2ncc(C#CCC3CCCC3)cc2C(=O)N([C@@H](C)CO)C[C@H]1C 7.03%, Cc1ccc(NS(=O)(=O)c2cc3c(cc2C)NC(=O)CO3)cc1 -92.7%
